Compounds with a hit are over-represented: about 0.87% of the library has one in this group of screens.
RGS4 inh: Inhibitors of Regulator of G Protein Signaling (RGS) 4: qHTS. 390,000 compounds, 0.039% hits. Regulator of G-protein signaling 4 (Homo sapiens), P49798. Transcreener GDP fluorescence polarization, RGS4-accelerated GTP hydrolysis. AID 504845, 2011. Potency, µM (series often up to 114 µM), for the others: top-dose activity change, negative = inhibition, actives largely listed as inhibitors; also: potency is read from the fitted curve at half-maximal effect; % is scaled to controls: 0 for no effect and ±100 for the full control effect; nearly all actives have a fitted effect of over 75% in size
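MLSMR compounds (23 nl, pin-transferred) preincubated 10 min at room temperature with a 500nM (2x) first reagent, then RGS4 at 900nM (2x) plus Transcreener GDP mix added; fluorescence polarization (620/688 nm) read before and after 90 min at 30 °C.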
TDP1 block: qHTS Assay for Inhibitors of Tyrosyl-DNA Phosphodiesterase (TDP1). recombinant TDP1, AlphaScreen DNA substrate cleavage. Potency, µM (titrated, usually from 130 µM), for the others: at the highest dose activity change, negative = inhibition, actives largely listed as inhibitors. 350,000 compounds, 0.28% hits; also: potency is read from the fitted curve at half-maximal effect; % is scaled to controls: 0 for no effect and ±100 for the full control effect; nearly all actives have a fitted effect of over 40% in size
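AlphaScreen read-out: signal falls as enzyme removes the 3' tyrosine-FITC from a 5'-biotinylated DNA oligo (15 nM, 5 min, RT). Enzyme was E. coli-made recombinant Tdp1 at 1 nM, exposed to compound for 15 min beforehand; beads 10 ug/ml, 10 min.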
GCN5L2 inh-1: qHTS Assay for Inhibitors of GCN5L2; Histone acetyltransferase KAT2A (Homo sapiens), Q92830; GCN5L2 HAT assay, ThioGlo1 CoA-SH fluorescence; Potency, µM (titrated, usually from 58.9 µM), for inactives: at the top dose activity change, negative = inhibition, actives largely listed as inhibitors; 390,000 compounds, 0.21% hits; AID 504327, 2011; also: potency is read from the fitted curve at half-maximal effect; % is scaled to controls: 0 for no effect and ±100 for the full control effect
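Enzyme at 20nM final was mixed with library compounds for 15 min at room temperature. Peptide H3(1-25) at 75uM, acetyl-CoA at 70uM and ThioGlo1 at 50uM were then added. Plates were read immediately and after 20 min (Ex340nm/Em540nm).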
BLM inh-1: qHTS Assay for Inhibitors of Bloom's syndrome helicase (BLM) | Potency, µM (highest dose often 56.1 µM), without a hit: top-dose activity change, negative = inhibition, most hits filed as inhibitors | AID 2528, 2010 | recombinant BLM DNA unwinding, fluorescence dequenching | 350,000 compounds, 0.2% hits;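 also: potency is read from the fitted curve at half-maximal effect; plate controls were vehicle for no effect and no enzyme for full effect; nearly all actives have a fitted effect of over 35% in size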
RECQ1 inh-1: qHTS Assay for Inhibitors of RecQ-Like Dna Helicase 1 (RECQ1); Potency, µM (top dose mostly 57.3 µM), without a hit: at the highest dose activity, negative = inhibition, usual class: inhibitors; AID 2549, 2010; 240,000 compounds, 0.54% hits; RECQ1 DNA unwinding, red fluorescence kinetic read;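 also: potency is read from the fitted curve at half-maximal effect; plate controls were vehicle for no effect and no enzyme for full effect; nearly all actives have a fitted effect of over 30% in size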
Target sequence (P46063 whole entry, looked up): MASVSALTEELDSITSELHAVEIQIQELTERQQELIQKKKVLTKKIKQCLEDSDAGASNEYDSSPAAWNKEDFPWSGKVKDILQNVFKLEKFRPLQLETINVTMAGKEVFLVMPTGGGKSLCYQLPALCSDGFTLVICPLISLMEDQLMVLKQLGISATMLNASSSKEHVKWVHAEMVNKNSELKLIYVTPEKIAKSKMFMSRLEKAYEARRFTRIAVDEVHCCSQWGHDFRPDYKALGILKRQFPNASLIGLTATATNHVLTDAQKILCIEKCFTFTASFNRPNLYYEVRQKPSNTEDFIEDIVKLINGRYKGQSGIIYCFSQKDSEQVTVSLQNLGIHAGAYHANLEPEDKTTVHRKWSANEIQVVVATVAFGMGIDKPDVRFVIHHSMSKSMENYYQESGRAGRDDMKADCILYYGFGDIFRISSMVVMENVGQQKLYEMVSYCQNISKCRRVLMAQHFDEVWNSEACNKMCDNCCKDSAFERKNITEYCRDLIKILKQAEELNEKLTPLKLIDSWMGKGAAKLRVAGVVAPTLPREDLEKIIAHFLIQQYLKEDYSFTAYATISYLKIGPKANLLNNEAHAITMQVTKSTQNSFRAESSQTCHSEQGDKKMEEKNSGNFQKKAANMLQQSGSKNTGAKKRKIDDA
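50 nM RECQ1T1 preincubated 15 min with compound in Tris pH 8.0 buffer with MgCl2, DTT, Tween-20 and 2.5 ug/ml poly(dI-dC); started with 200 nM TAMRA/BHQ-2 forked duplex and 2 mM ATP. Unwinding read as fluorescence (525/598 nm), two reads 2 h apart.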
APEX1 inh: qHTS Assay for Inhibitors of the Human Apurinic/apyrimidinic Endonuclease 1 (APE1); recombinant APE1, TAMRA/BHQ-2 abasic DNA cleavage fluorescence; Potency, µM (titrated, usually from 65.8 µM), without a hit: at the top dose activity change, negative = inhibition, hits mostly inhibitors; 350,000 compounds, 0.35% hits;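 also: potency is read from the fitted curve at half-maximal effect; plate controls were vehicle for no effect and reference inhibitor for full effect; nearly all actives have a fitted effect of over 55% in size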
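Quantitative HTS: incision of a TAMRA/BHQ-2 double-stranded substrate bearing a tetrahydrofuran abasic site by 0.75 nM APE1 raises fluorescence. Substrate 50 nM final, added after 15 min compound preincubation at room temperature; progress as third-minus-first kinetic read difference.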
BLM inh-2: qHTS Confirmation Assay for Inhibitors of Bloom's syndrome helicase (BLM). BLM DNA unwinding, fluorescence quenching, biochemical. Potency, µM, for inactives: max response, negative = inhibition, most hits filed as inhibitors. AID 2585, 2010. shares compounds with BLM inh-1. 220 compounds, 40% hits;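 also: strand separation dequenches TAMRA so unwinding raises red fluorescence; potency is read from the fitted curve at half-maximal effect; series mostly up to about 69 µM; % is scaled to controls: 0 for no effect and ±100 for the full control effect; nearly all actives have a fitted effect of over 45% in size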
RECQ1 inh conf: Confirmation qHTS Assay for Inhibitors of RecQ-Like Dna Helicase 1 (RECQ1) | shares compounds with RECQ1 inh-1 | RECQ1 helicase DNA unwinding, fluorescence | Potency, µM (series often up to 229 µM), for the others: at the top dose activity change, negative = inhibition, hits mostly inhibitors | 610 compounds, 28% hits; also: potency is read from the fitted curve at half-maximal effect; % is scaled to controls: 0 for no effect and ±100 for the full control effect; nearly all actives have a fitted effect of over 45% in size
RECQ1 ADP FP: Counterscreen for RECQ1 Inhibitors: ADP Fluorescence Polarization Displacement Assay; shares compounds with RECQ1 inh-1; ADP fluorescence polarization displacement counterscreen; Potency, µM (highest dose often 228 µM), without a hit: at the highest dose activity change, negative = inhibition, most hits filed as inhibitors; 530 compounds, 27% hits; also: potency is read from the fitted curve at half-maximal effect; % is scaled to controls: 0 for no effect and ±100 for the full control effect; nearly all actives have a fitted effect of over 45% in size
RECQ1 inh-2: Confirmation qHTS Assay for Inhibitors of RecQ-Like Dna Helicase 1 (RECQ1) - Round 2 Cherry Picks; shares compounds with RECQ1 inh-1; Potency, µM (top dose mostly 119 µM), for the others: at the top dose activity, negative = inhibition, actives largely listed as inhibitors; recombinant RECQ1 DNA unwinding, red fluorescence; 1,100 compounds, 15% hits; also: potency is read from the fitted curve at half-maximal effect; % is scaled to controls: 0 for no effect and ±100 for the full control effect; nearly all actives have a fitted effect of over 50% in size
GCN5L2 inh-2: qHTS Assay for Inhibitors of GCN5L2: Hit confirmation | shares compounds with GCN5L2 inh-1 | GCN5L2 HAT, ThioGlo1 CoA fluorescence, 20 min | Potency, µM, actives largely listed as inhibitors | 140 compounds, 70% hits
* hit, by the source's call; i = inactive; ? = inconclusive; . = not tested or not shown; [ ] = dose if it differs, or a comment. Calls follow the shape of the dose curve; as a rule, active = well fitted curve in the direction sought with a large enough effect; inconclusive = small, poorly fitted or top-dose-only effect, or another doubt; inactive = no such curve, though single readings can be large; an effect the other way counts as inactive or inconclusive.

SMILES | RGS4 inh | TDP1 block | GCN5L2 inh-1 | BLM inh-1 | RECQ1 inh-1 | APEX1 inh | RECQ1 inh-2 | others
CCCCCCOC1(c2ccccc2)OC(=O)c2ccccc21 (stereo not drawn) | -8.5% | . | -0.3% | -8.3% | 39.8µM* | 12.3% | -13.7%
CCCOc1ccc(CNC(=O)c2cc3ccccn3n2)cc1 | -16.0% | 5.3% | -5.1% | -2.2% | . | . | .
COC(=O)C1=C(C(=O)OC)[C@@H]2N(C)c3ccc(OC)cc3[C@@]23C[C@@H](C(=O)OC)N(C(C)=O)C3=N1 | . | 14.6%[12.3 µM] | . | -0.7%[12.4 µM] | -6.0%[11.5 µM] | -3.2%[12.4 µM] | .
C=CCc1cccc2cc(C(=O)Nc3ccccc3C(=O)O)c(=O)oc12 | -33.4% | -4.9% | ? | -7.5% | -3.3% | -1.3% | . | GCN5L2 inh-2=?
Cc1cc(/C=C\c2nc(O)c([N+](=O)[O-])c(=O)[nH]2)c(C)n1-c1ccccc1 | -26.7% | . | -7.5% | -16.2% | 25.1µM* | ? | ?
COc1ccc(-n2c(C)cc(/C=C/c3nc(O)c([N+](=O)[O-])c(=O)[nH]3)c2C)cc1 | -30.5% | ? | -4.6% | -25.4% | ? | ? | ?
N=C1S/C(=C\c2ccc(-c3ccccc3C(=O)O)o2)C(=O)N1c1ccc2c(c1)OCO2 | ? | -8.1% | -24.2% | -19.9% | -2.2% | ? | . | RECQ1 inh conf=?;RECQ1 ADP FP=?
O=C(NCc1ccco1)C1CCCCN1S(=O)(=O)c1ccc(F)cc1 (stereo not drawn) | 1.5% | 4.9% | -1.8% | -0.3% | ? | 12.9% | -9.7%
O=C(O)CSc1cc(C(=O)c2ccccc2O)cn2c(=O)c3c(-c4ccccc4)csc3nc12 | -50.0% | ? | 25.1µM* | 28.2µM* | -22.4% | -8.0% | . | BLM inh-2=?;GCN5L2 inh-2=25.7*
COCCCn1c(=O)/c(=C\c2ccccc2OC(F)F)s/c1=C(/C#N)C(=O)NC(C)C | 9.0% | 5.4% | -0.9% | -7.2% | ? | 1.1% | -12.6%
CCCCCCCOC1(c2ccccc2)OC(=O)c2ccccc21 (stereo not drawn) | -20.2% | -5.9% | -5.1% | -8.6% | -6.9% | -2.1% | .
Cc1ccc(C(=O)CSc2nnnn2Cc2ccccc2)cc1C | -3.0% | -1.9% | -24.5% | -8.0% | ? | 5.0% | -2.5%
